The target of assay [1] is Rap guanine nucleotide exchange factor 3 (Homo sapiens) (UniProt O95398). As to the kind of experiment: Confirmatory qHTS for antagonist of cAMP-regulated guanine nucleotide exchange factor 3 (EPAC1) (AID 1645880). Also: nearly all actives have a fitted effect of over 55% in size. Also: potency is read from the fitted curve at half-maximal effect. In outline: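 Nucleotide exchange uses 100 nM EPAC1, 250 nM RAP1B-BODIPY-GDP and 50 uM GDP, with compounds in a concentration-titration series. After 5 min at room temperature, fluorescence (480 nm ex/540 nm em) is read every 5 min for 30 min. Data are normalized to control ATA and DMSO.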
Rap guanine nucleotide exchange factor 3 (Homo sapiens), sequence (O95398 whole entry, looked up): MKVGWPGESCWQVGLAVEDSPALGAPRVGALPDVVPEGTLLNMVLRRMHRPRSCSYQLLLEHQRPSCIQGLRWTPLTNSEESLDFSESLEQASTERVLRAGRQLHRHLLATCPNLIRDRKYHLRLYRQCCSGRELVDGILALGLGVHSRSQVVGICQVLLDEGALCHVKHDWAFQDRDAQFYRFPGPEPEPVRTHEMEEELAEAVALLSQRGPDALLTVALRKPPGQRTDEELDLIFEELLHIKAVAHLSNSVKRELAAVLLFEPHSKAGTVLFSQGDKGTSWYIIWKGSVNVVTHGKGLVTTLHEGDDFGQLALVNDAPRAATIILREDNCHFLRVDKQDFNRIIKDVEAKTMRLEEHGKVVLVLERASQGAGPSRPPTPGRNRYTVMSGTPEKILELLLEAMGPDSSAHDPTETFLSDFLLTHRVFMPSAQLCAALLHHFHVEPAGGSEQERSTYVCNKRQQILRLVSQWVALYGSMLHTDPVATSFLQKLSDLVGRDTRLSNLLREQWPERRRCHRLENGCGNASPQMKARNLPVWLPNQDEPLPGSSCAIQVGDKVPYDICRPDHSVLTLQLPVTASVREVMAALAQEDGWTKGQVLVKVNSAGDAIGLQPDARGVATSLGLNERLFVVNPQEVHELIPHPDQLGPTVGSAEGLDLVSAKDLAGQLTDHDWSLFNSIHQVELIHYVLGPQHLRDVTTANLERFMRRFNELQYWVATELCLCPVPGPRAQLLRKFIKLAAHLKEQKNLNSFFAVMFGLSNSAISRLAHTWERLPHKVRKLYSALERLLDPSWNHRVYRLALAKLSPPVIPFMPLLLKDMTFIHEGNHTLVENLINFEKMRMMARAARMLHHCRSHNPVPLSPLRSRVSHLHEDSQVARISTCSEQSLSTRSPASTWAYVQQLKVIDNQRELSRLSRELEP
(In general: In qHTS, concentration-response curves come from the screen itself.)

The target is the same in assay [2]. As to the kind of experiment: Confirmatory qHTS for agonist of cAMP-regulated guanine nucleotide exchange factor 3 (EPAC1) (AID 1645881). Also: nearly all actives have a fitted effect of over 75% in size. Also: potency is read from the fitted curve at half-maximal effect.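 As to activation: EPAC1 catalysed release of BODIPY-GDP from Rap1B seen as fluorescence loss; 100% = effect of cAMP agonist control.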
For assay [3], the target named is Rap guanine nucleotide exchange factor 4 (Homo sapiens) (UniProt Q8WZA2). Nature of the assay: Confirmatory qHTS for agonist of cAMP-regulated guanine nucleotide exchange factor 4 (EPAC2) (AID 1645884).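 Also: nucleotide exchange releases bodipy-GDP from Rap1 and this lowers its fluorescence; nearly all actives have a fitted effect of over 65% in size.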 Also: potency is read from the fitted curve at half-maximal effect.
Rap guanine nucleotide exchange factor 4 (Homo sapiens), sequence (Q8WZA2 whole entry, looked up): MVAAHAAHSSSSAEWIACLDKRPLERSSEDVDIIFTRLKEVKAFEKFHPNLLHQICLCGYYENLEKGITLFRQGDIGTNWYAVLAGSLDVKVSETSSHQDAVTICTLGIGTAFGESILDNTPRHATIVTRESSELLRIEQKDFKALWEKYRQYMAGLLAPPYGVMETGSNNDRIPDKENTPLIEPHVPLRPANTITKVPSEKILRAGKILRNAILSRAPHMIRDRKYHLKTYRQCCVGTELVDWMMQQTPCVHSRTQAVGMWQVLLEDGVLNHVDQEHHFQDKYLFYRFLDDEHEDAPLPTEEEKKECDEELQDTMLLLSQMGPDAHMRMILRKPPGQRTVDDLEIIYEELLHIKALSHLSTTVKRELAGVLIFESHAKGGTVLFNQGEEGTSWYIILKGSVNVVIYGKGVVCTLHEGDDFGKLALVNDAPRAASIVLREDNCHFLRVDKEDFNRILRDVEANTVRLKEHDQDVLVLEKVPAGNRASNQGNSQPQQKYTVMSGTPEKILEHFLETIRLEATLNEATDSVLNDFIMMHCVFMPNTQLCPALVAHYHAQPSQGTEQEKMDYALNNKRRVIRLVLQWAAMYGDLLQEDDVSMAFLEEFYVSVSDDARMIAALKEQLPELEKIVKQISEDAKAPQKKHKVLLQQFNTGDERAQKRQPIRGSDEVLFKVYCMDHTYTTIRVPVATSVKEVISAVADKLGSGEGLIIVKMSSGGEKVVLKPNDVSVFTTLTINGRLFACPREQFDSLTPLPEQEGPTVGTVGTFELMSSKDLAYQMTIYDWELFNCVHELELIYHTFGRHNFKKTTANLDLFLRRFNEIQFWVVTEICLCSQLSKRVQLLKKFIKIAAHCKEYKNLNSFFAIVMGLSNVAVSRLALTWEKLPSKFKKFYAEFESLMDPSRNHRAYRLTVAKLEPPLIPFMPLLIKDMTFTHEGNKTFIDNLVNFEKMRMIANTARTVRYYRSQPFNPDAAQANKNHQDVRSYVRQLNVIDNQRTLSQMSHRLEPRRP
For assay [4] the target is unchanged. Nature of the assay: Confirmatory qHTS for antagonist of cAMP-regulated guanine nucleotide exchange factor 4 (EPAC2) (AID 1645885). Also: nearly all actives have a fitted effect of over 25% in size. Also: potency is read from the fitted curve at half-maximal effect. As to activity change, negative = inhibition: % is scaled to controls: 0 for no effect and ±100 for the full control effect.
The target of assay [5] is Rap guanine nucleotide exchange factor 3 (Homo sapiens) (UniProt O95398). As to the kind of experiment: Counterscreen qHTS for antagonist of cAMP-regulated guanine nucleotide exchange factor 3 (EPAC1) (AID 1645888).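 Also: fluorescence loss as bound BODIPY-GDP is released from Rap1B; % of control where 0% means no effect.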 The gist of the method:
(§1)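 Rap1B-BODIPY-GDP 250 nM + GDP 50 uM; cpds 7-pt, final 9.74 nM–152 uM (activator mode) or from 7.32 nM upwards (inhibitor mode); RT; FI 480/540 nm at 5 and 30 min, then ± cAMP, reread.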
On the technique in general: A counterscreen serves to expose hits that act by an unwanted route or on another target.

For assay [6] the target is unchanged. Nature of the assay: Counterscreen qHTS for agonist of cAMP-regulated guanine nucleotide exchange factor 3 (EPAC1) (AID 1645889). Also: nearly all actives have a fitted effect of over 40% in size. Also: potency is read from the fitted curve at half-maximal effect. As to activation: % of control where 0% means no effect. In outline: as §1
Assay [7] in a line: AP1 Signaling Pathway (AID 357; active = well fitted curve in either direction with a large enough effect, not every such curve was filed as active;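 also: ME-180 reporter cells stimulated with EGF at its EC50 level; % is scaled to controls: 0 for no effect and ±100 for the full control effect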). In outline:
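Modulation of EGF-driven AP-1 transcription was assessed with a beta-lactamase reporter in ME-180 cells. Compound and EC50 EGF were co-incubated 5 hours at 37 °C before 2.5-hour CCF4 loading at room temperature and dual-emission reading.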

Assay [8] can be described thus: NFAT Signaling Pathway (AID 444; active = well fitted curve in either direction with a large enough effect, not every such curve was filed as active;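 also: carbachol stimulus at about its EC50 of 1 µM final; % is scaled to controls: 0 for no effect and ±100 for the full control effect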). The conditions noted are these: Jurkat NFAT-bla M1, carbachol, beta-lactamase ratio, 5 h; at 17.2 µM (top of the series). In outline:
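Read-out: CCF4 FRET ratio (460 nm/530 nm) after 1 h RT dye loading, used for %activity and AC50 from titration series. Cells: Jurkat NFAT-β-lactamase/M1 line, treated with compound plus 1 uM carbachol for 5 h, 37 °C.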

Assay [9] is described as follows: Stat Signaling Pathway (AID 446; active = well fitted curve in either direction with a large enough effect, not every such curve was filed as active;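 also: ME-180 cervical cancer cells given 40 pM IL-6 alongside compound; SIE-controlled beta-lactamase reporter measured as 460/530 nm FRET emission ratio; % is scaled to controls: 0 for no effect and ±100 for the full control effect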). The gist of the method: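 IL-6/STAT signaling read in ME-180 cells via an SIE beta-lactamase reporter. Stimulus was 40 pM IL-6 (its AC50) for 5 hrs, so both activation and inhibition register.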
In assay [10] the target is Glucocorticoid receptor (Homo sapiens) (UniProt P04150). As to the kind of experiment: GR-GFP Redistribution (AID 450;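 active = compounds whose dose series gives a full or clear partial fitted curve of increased nuclear translocation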; also: potency is read from the fitted curve at half-maximal effect). The conditions noted are these: U2OS GR-GFP nuclear translocation, laser cytometry, 2 h.
Glucocorticoid receptor (Homo sapiens), sequence (P04150 whole entry, looked up): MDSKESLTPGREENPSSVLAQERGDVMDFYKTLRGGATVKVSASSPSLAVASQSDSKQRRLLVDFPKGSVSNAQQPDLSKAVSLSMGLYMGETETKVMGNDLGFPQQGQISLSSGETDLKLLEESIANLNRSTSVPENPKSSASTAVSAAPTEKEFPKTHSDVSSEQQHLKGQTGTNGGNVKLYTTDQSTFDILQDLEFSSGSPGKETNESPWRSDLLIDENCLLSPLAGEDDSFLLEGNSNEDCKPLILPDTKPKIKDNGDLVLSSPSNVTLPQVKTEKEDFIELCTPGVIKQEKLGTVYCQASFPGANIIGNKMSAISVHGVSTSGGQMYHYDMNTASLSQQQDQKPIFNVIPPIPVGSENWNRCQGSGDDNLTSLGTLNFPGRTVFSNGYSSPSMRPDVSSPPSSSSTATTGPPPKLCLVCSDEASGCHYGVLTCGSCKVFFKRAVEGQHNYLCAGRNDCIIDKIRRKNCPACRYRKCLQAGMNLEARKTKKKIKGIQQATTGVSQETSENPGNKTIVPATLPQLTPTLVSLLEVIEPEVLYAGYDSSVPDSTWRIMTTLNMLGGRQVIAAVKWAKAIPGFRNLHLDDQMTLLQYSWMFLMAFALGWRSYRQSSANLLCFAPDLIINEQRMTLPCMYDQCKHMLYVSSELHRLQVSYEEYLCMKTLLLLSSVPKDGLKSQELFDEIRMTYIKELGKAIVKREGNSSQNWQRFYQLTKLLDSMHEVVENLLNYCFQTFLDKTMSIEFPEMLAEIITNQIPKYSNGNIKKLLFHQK
Assay [11] has as its target Cytochrome P450 3A4 (Homo sapiens) (UniProt P08684). Nature of the assay: qHTS Assay for Inhibitors and Substrates of Cytochrome P450 3A4 (AID 884). Also: % is scaled to controls: 0 for no effect and ±100 for the full control effect; nearly all actives have a fitted effect of over 50% in size. The gist of the method:
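20 nM human CYP3A4 with 25 uM Luciferin-PPXE (at KM) in 200 mM KPO4, preincubated 10 min with compound; NADPH regeneration started a 60 min RT reaction. Luciferin detected by luminescence, normalized to 57 uM ketoconazole as full inhibition.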

Assay [12] addresses DNA dC->dU-editing enzyme APOBEC-3G (Homo sapiens) (UniProt Q9HC16). Nature of the assay: qHTS for inhibitors of Vif-A3G interactions: Validation (AID 588379). Also: 0% is about no effect. The gist of the method: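 HeLa cells stably expressing Vif and A3G-eYFP, 700 cells/well, incubated overnight at 37 deg C, then exposed to compound overnight at 37 deg C. Inhibition of Vif-mediated degradation read as increased yellow fluorescence (Ex 488/Em 500-530) by laser-scanning cytometry.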

Values without a mark were called inactive. Records with an inconclusive call do not appear. Calls of active or inactive are those of the source. Unless noted, calls follow the shape of the dose curve; as a rule, active = well fitted curve in the direction sought with a large enough effect; inconclusive = small, poorly fitted or top-dose-only effect, or another doubt; inactive = no such curve, though single readings can be large; an effect the other way counts as inactive or inconclusive.

DNA dC->dU-editing enzyme APOBEC-3G (Homo sapiens), sequence (Q9HC16 whole entry, looked up): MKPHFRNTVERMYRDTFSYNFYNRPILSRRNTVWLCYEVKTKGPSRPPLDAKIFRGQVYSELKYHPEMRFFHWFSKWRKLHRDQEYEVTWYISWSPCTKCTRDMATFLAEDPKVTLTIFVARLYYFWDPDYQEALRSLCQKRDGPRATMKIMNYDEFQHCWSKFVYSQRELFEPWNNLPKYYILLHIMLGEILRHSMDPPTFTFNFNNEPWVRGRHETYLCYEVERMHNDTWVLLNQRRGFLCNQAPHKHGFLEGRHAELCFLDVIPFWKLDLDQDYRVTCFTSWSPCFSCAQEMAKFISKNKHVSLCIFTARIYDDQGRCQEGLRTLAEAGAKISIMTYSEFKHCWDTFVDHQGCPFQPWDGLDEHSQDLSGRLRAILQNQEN
Cytochrome P450 3A4 (Homo sapiens), sequence (P08684 whole entry, looked up): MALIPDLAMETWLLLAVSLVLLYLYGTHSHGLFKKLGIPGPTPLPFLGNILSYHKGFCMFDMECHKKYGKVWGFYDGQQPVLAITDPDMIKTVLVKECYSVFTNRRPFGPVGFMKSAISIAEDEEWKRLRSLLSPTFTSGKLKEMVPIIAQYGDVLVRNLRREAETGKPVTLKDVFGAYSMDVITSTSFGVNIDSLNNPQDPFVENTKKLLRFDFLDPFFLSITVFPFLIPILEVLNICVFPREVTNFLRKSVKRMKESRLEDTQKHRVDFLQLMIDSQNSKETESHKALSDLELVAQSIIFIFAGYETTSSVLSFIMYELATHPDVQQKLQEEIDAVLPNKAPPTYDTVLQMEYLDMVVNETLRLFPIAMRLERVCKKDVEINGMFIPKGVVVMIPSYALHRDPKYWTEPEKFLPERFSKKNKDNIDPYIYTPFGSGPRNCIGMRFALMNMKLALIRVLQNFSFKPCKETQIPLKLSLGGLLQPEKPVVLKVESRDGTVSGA

Turning to `COc1ccc(N=Cc2c(O)n(Cc3ccccc3)c(=S)[nH]c2=O)c(OC)c1`, the Potency result in assay [1], in assay [4] and in [6] was “inactive” throughout. Besides, the figures for the Potency in [2] and in assay [3] were 79.4 µM (active) and 100 µM (active), respectively. Also, the molecule was called inactive in assay [5].
For `O=C1Nc2ccccc2/C1=C/c1nc2ccccc2c(=O)n1-c1ccc(O)cc1`, in assay [1], the Potency was 35.5 µM (active). For the same molecule, in [2], the Potency result is “inactive”. Moreover, the activation in assay [3] is 2.57% [at 17.1 µM, percent relative to cAMP agonist control]; in assay [6] it was 1.32% [at 30.8 µM]. The results for the activity change, negative = inhibition in assay [4] and in assay [5] were 0.205% [at 12.7 µM] and -7.19% [at 30.8 µM], respectively.
In the case of `OC1/C(=C/c2ccc(C(F)(F)F)cc2)N2CCC1CC2` (centres undefined), the Potency result in assay [1], in assay [2], in [3], in [4] and in assay [6] was “inactive” throughout. Besides, in [5], the result was inactive.
Consider `CCOC(=O)c1cc(CC)sc1/N=C/c1c(O)[nH]c(=S)[nH]c1=O`, for which the Potency entry in assay [1] and in assay [4] was “inactive” throughout. The Potency in assay [2] and in assay [3] was 100 µM (active) in each case. Further, the molecule was classed as inactive in assay [5].
Regarding `CCN(CC)c1ccc(N=Cc2c(O)n(-c3cc(OC)ccc3OC)c(=O)[nH]c2=O)cc1`, the result in [7] and in assay [9] was inactive. The activity change, negative = inhibition is -6.84% in [8], -9.2% [at 12.7 µM] in assay [4] and -4.74% [at 30.8 µM] in [5]. Also, the Potency in [10] was > 20.6 µM; in assay [2], 70.8 µM (active). Besides, the Potency result in [1] is “inactive”. In assay [3], the activation was 4.47% [at 17.1 µM, percent relative to cAMP agonist control].
As for `COc1ccc(CN2C(=O)NC(=O)/C(=C/c3ccc([N+](=O)[O-])s3)C2=O)cc1`, the Potency in assay [1] was 9.53 µM (active). Further, the Potency entry in assay [2] and in assay [3] was “inactive” each time. Moreover, the result in assay [5] was inactive.
Take `CN1CC[C@@]2(C)c3cc(O)ccc3N(C)[C@@H]12`: the Potency result in [11], in [1], in assay [2], in [3] and in assay [4] was “inactive” throughout. Besides, the molecule was classed as inactive in assay [12] and in [5]. The Potency in assay [6] is 5.62 µM (active).
In the case of `Cc1cccc(N2C(=O)NC(=O)/C(=C\c3cc(C)n(-c4sc5c(c4C#N)CCCC5)c3C)C2=O)c1C`, in [1], the Potency was 30.1 µM (active). Also, the Potency result in assay [2] and in [3] was “inactive” in each case. For the same molecule, the molecule was called inactive in assay [5].
Regarding `O=C(c1cc(Cl)cc(Cl)c1)N1Cc2ccccc2-n2nncc2C1`, the Potency result in [1] and in [2] was “inactive” in each case. Moreover, in assay [3], the activation is -5.36% [at 17.1 µM, percent relative to cAMP agonist control]. Also, the activity change, negative = inhibition is -20.5% [at 12.7 µM] in assay [4] and 29.2% [at 30.8 µM] in assay [5].
Regarding `CC1=C(O)C(=O)C=C2C1=CC=C1C2(C)CCC2(C)C3CC(C)(C(=O)O)CCC3(C)CCC12C` (centres undefined), the values for the Potency in [1] and in assay [4] were 33.8 µM (active) and 953 nM (active), respectively. The Potency entry in assay [2], in assay [3] and in [6] was “inactive” each time. For the same molecule, the molecule was classed as inactive in assay [5].
